Screening results as filed in PubChem.
This is one part of a sample in which hits are shown more often than they occur.
RBX1-CUL1 inh = inhibitors of human ROC1-CUL1 ubiquitin ligase activity. 140,000 compounds, 0.6% hits. inhibition, % at 10 µM. AID 1347404, 2020. in vitro K48 di-Ub FRET, acceptor:donor ratio, 45 min. E3 ubiquitin-protein ligase RBX1 (Homo sapiens) + Cullin-1 (Homo sapiens), P62877+Q13616; in the data active means inhibition above about 25%
Target sequence (P62877 whole entry, looked up): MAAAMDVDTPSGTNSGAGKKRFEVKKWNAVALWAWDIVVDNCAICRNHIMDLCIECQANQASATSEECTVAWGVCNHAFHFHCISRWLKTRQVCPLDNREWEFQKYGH
Target sequence (Q13616 whole entry, looked up): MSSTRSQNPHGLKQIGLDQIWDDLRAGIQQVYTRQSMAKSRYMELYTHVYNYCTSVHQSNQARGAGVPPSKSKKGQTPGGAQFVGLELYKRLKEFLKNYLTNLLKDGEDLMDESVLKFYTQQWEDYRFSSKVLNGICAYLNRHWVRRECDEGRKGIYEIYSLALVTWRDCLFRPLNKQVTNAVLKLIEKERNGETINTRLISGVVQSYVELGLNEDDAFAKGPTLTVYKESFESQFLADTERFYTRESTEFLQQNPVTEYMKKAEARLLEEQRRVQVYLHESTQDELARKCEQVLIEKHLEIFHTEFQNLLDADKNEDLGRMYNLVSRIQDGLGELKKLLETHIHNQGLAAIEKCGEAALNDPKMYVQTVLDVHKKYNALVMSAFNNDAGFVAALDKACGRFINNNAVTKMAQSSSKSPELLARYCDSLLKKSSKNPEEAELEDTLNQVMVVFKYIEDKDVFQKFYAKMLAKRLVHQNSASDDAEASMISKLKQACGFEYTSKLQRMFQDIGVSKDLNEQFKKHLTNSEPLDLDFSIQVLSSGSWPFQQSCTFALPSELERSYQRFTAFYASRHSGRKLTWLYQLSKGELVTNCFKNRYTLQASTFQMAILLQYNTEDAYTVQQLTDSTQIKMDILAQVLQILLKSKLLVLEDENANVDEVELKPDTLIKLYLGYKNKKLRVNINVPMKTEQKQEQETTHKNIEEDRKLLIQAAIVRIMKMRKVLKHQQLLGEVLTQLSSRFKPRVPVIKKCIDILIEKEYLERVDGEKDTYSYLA
An asterisk follows results filed as active.

SMILES	RBX1-CUL1 inh
CCOc1ccc(C2=C(C=C3C(=O)NC(=O)NC3=O)C(c3ccccc3C)c3ccccc3O2)cc1 (centres undefined)	6
Cc1cc(/C=C2\C(=O)NC(=S)N(c3cccc(Cl)c3Cl)C2=O)c(C)n1-c1cc(C(=O)O)cc(C(=O)O)c1	96*
O=C1C(=O)c2ccccc2-c2ccccc21	98*
CC(Cc1cccnc1)NC1CCN(c2ccc(NC(=O)Cc3cccc(Cl)c3)cc2)CC1 (centres undefined)	13
Clc1cc(Cl)nc(-c2ccccc2)n1	0
Cc1cccc(N2C(=O)/C(=C/c3cc(C)n(-c4ccc(C(=O)O)c(Cl)c4)c3C)C(=O)NC2=S)c1C	13
C#C[C@]1(OC(=O)CCc2ccc(C)o2)CCC2C3CCC4=CC(=O)CCC4C3CCC21C (some centres undefined)	-4
COc1cccc(C2(O)CCS(=O)CC2CN(C)C)c1 (centres undefined)	4
O=C1NC(=O)N(Cc2ccc(F)cc2)C(=O)/C1=C\c1ccoc1	76*
CCOC(=O)c1sc2nc3c(cc2c1N)CN(C(C)C)CC3	-1
Cc1cccc(OCC(=O)N2CCN(C)CC2)c1	1
CC12CC3(C(=O)Nc4ccc(Cl)cc4C(=O)c4ccccc4)C1CCC23C (centres undefined)	-3
CCOc1ccc(N2C(=O)/C(=C/c3cc(C)n(-c4ccc(S(N)(=O)=O)cc4)c3C)C(=O)NC2=S)cc1	28*
Cc1ccc(OCC#CCN2CCOCC2)cc1	13
CCN1CCc2nc3sc(C(N)=O)c(N)c3cc2C1	2
N#Cc1cnn2c(C(F)(F)F)cc(-c3ccc(Cl)s3)nc12	11
COc1ccc(C=C2C(=O)NC(=S)NC2=O)c(OC)c1	-2
N#CC(C#N)=Cc1ccc([N+](=O)[O-])s1	27*
Cc1ccc2c(c1)C=Nc1ccccc1O2	7
CN1C(=O)N(C)C(=O)C(Cl)(Cl)C1=O	33*
COCCOC(=O)C1=C(C)OC(=N)C(C(=O)OC)C12C(=O)Nc1ccc(Br)cc12 (centres undefined)	-1
O=C1C(=O)c2cccc3cccc1c23	1
Cc1ccc(C2(O)CN3CCC2CC3)cc1C (centres undefined)	-3
CC1(C)C(C(=O)N2CCC(C3(c4cccnc4)NC(=O)N(CCc4cccs4)C3=O)CC2)C1(C)C (centres undefined)	3
c1ccc(C(OCCN2CCN(c3ccccc3)CC2)c2ccccc2)cc1	-9
SMILES	RBX1-CUL1 inh
CCN1CCc2nc3sc4c(=O)[nH]c(=O)[nH]c4c3cc2C1	-12
CCCn1nc2ccccc2c1P(=S)(N1CCOCC1)N1CCOCC1	0
CCOc1ccc(CN2C(=O)NC(=O)C(CCc3ccncc3)(CCc3ccncc3)C2=O)cc1	-2
O=C(OC1CN2CCC1CC2)OC1CN2CCC1CC2 (centres undefined)	2
COC(=O)OCC12CCC(O1)C1(C)C(=O)OCC21 (centres undefined)	56*
OP1(O)=NP(O)(O)=NP(O)(O)=NP(O)(O)=N1	3
COc1cc(C(c2c(C)[nH]n(-c3ccccc3)c2=O)c2c(C)[nH]n(-c3ccccc3)c2=O)cc(OC)c1OC	62*
N#CC1C(=N)Oc2c(c(=O)oc3ccccc23)C1c1c(F)cccc1Cl (centres undefined)	-5
COc1cc(OCC(=O)N2CCN(CCc3ccccc3)CC2)cc(OC)c1OC	4
COc1ccc(N2C(=O)/C(=C/c3cccn3-c3cccc(C(=O)O)c3)C(=O)NC2=S)c(OC)c1	63*
Cc1cccc(OCC(=O)N2CCN(C(c3ccccc3)c3ccccc3)CC2)c1C	-8
CN1CCN(c2cc3n[nH]nc3cc2F)CC1	2
C[C@H](N[C@H](C)[C@@H](O)c1ccccc1)[C@H](O)c1ccccc1	9
O=C1NC(=O)C([N+](=O)[O-])C(=O)N1	2
Cc1cc(C=C2C(=O)NC(=S)NC2=O)c(C)n1-c1ccc2c(c1)OCO2	52*
CNC(=O)Oc1cccc(-c2cn3cc(C)ccc3n2)c1	5
COc1cc(C2SCC(=O)Nc3c2c(-c2ccccc2)nn3-c2ccccc2)cc(OC)c1OC (centres undefined)	-1
O=C1C(=O)c2c3ccccc3cc3cccc1c23	-1
c1ccc(C(OCCN2CCC2)c2ccccc2)cc1	-2
CCC1(c2ccccc2)C(=O)NC(=O)N(CCN2CCOCC2)C1=O (centres undefined)	1
COC(=O)CN1C(=O)C(O)N=C(c2ccccc2)c2cc(Br)ccc21 (centres undefined)	-1
CCOCCN1CCN(Cc2nnc3n2-c2ccc(Cl)cc2C(c2ccccc2Cl)=NC3)CC1	-2
C=CCN1C(=O)/C(=C/c2cc(C)n(-c3cccnc3)c2C)C(=O)NC1=S	4
O=C1NC(=S)N(c2ccc(Br)cc2)C(=O)/C1=C/c1ccc(-c2ccccc2C(=O)O)o1	83*
CCN1CC2(OC(=O)c3ccccc3N)CCC(OC)C34C1C(CC23)C1(O)CC(OC)C2CC4C1(O)C2OC (centres undefined)	4
COc1cc(C=C2C(=O)NC(=S)NC2=O)ccc1OCc1ccc(F)cc1	-5
OC(c1ccccc1)(c1cccs1)C1CN2CCC1CC2 (centres undefined)	-4
Cc1ncc2c(c1-c1noc(C3CNC(=O)C3)n1)CCNC2 (centres undefined)	4
Clc1ccccc1C1=NCc2nnc(N3CCN(CCOc4ccccc4)CC3)n2-c2sc(Br)cc21	6
Cc1nc(CCNC(=O)c2cn(C)c3ccccc23)cc(=O)[nH]1	-3
